Results reported in PubChem BioAssay (Tox21).
Where “and” joins values, the source holds several entries; their conditions need not be identical. Identical values can stand only once. Calls of active or inactive are those of the source. Where a call stands in place of a potency, no number is given. Calls come from the whole dose curve; as a rule, active = well fitted activation curve with a large enough effect in the repeat runs; inconclusive = weak or mixed curves; inactive = flat fitted curve, though single readings scatter.

assay: A CellTox Green Cytotoxicity Assay to monitor cytotoxicity in HepG2 cells - 0 hour (AID 1224882); details: CellTox Green fluorescence; series mostly up to 76.8 µM; note: nearly all actives have a fitted effect of over 35% in size
From the text: National Center for Advancing Translational Sciences [NCATS]
NIH Chemical Genomics Center [NCGC]
U.S. Environmental Protection Agency [EPA]
National Institutes of Environmental Health Sciences [NIEHS]
National Toxicology Program [NTP]
Cell-based models are critical for drug discovery. Determining the natural cytotoxic effects resulting from test compounds is an essential research activity. A CellTox Green Cytotoxicity Assay to monitor cytotoxicity in real time of continues cell culture during 40 hours of the compound treatment was used to screen Tox21 10K library compounds in HepG2 cells. CellTox Green Cytotoxicity Assay is a nonlytic, homogeneous, biofluorescent method to measure cytotoxicity in cell culture after experimental manipulation. The assay system uses a proprietary asymmetric cyanine dye that is excluded from viable cells but preferentially stains the dead cell's DNA. […] Viable cells produce no appreciable increases in fluorescence. Therefore, the fluorescence signal produced by the binding interaction with dead cell DNA is proportional to cytotoxicity.
The mixture of HepG2 cell suspension and reagents were dispensed at 600cells/6 ul/well in 1536-well tissue culture treated black solid bottom plates using a Multidrop dispenser. After the assay plates were incubated at a 37 C/5% CO2 incubator for 5 hours, 23 nL of compounds dissolved in DMSO, positive and negative controls was transferred to the assay plate by a pintool work station. The plates were incubated at 37 C for 40 hours. The fluorescence intensity were measured at 0h, 8h, 16h, 24h, 32h and 40h time points using ViewLux plate reader during compound treatment.
Potency is the fitted concentration of half-maximal effect.

SMILES | Potency
O=C1NC(=O)C(c2ccccc2)(c2ccccc2)N1 | inactive
CCCc1cc(=O)[nH]c(=S)[nH]1 | inactive
CN(N=O)C(=O)N[C@@H]1[C@@H](O)[C@H](O)[C@@H](CO)O[C@@H]1O | inactive
CCN(Cc1c(F)cccc1Cl)c1c([N+](=O)[O-])cc(C(F)(F)F)cc1[N+](=O)[O-] | inactive
CN(C)C(=S)SC(=S)N(C)C | inactive
CCCC[P+](CCCC)(CCCC)CCCC | inactive
Cc1cccc(C)c1 | inactive
COc1ccc(C(Cl)=C(c2ccc(OC)cc2)c2ccc(OC)cc2)cc1 | inactive
CCCCNC(=O)NS(=O)(=O)c1ccc(C)cc1 | inactive
COc1ccc2cc(S(=O)(=O)N[C@H](CC(=O)N[C@H](Cc3ccc(CN4[C@H](C)CCC[C@@H]4C)cc3)C(=O)N(C)C(C)C)c3ccc4c(c3)OCO4)ccc2c1 | inactive
CC(=O)CC(c1ccccc1)c1c(O)c2ccccc2oc1=O (stereo not given) | inactive
Nc1ccc(O)c([N+](=O)[O-])c1 | inactive
Nc1c2c(nc3ccccc13)CCCC2 | inactive
COc1ccc2c(c1)c(CC(=O)O)c(C)n2C(=O)c1ccc(Cl)cc1 | inactive
O=C(Nc1ncc([N+](=O)[O-])s1)c1cccs1 | inactive
O=C(O)CC(O)C(=O)O (stereo not given) | inactive
Nc1ccc([N+](=O)[O-])cc1O | inactive
CCCCC1(COC(=O)CCC(=O)O)C(=O)N(c2ccccc2)N(c2ccccc2)C1=O | inactive
CC(=O)Nc1c(I)c(NC(C)=O)c(I)c(C(=O)O)c1I | inactive
CC12CCC(CC1)C(C)(C)O2 | inactive

SMILES | Potency
CC(C)NCC(O)c1ccc(O)c(O)c1 (stereo not given) | inactive
CCOc1ccc(NC(C)=O)cc1 | inactive
C1=CC2C3C=CC(C3)C2C1 (stereo not given) | inactive
C=C1CC[C@H](O)C/C1=C\C=C1/CCC[C@]2(C)[C@@H]([C@H](C)CCCC(C)C)CC[C@@H]12 | inactive
CN[C@H]1CC[C@@H](c2ccc(Cl)c(Cl)c2)c2ccccc21 | inactive
C=C(C)C(=O)OCC(C)O (stereo not given) | inactive
O=CC(=O)c1ccccc1 | inactive
CCCCCCCCCCCCCCCC[N+](C)(C)Cc1ccccc1 | inactive
O=c1[nH]cc(F)c(=O)[nH]1 | inactive
CC/C(=C(\c1ccccc1)c1ccc(OCCN(C)C)cc1)c1ccccc1 | inactive
O=C1OC2(c3ccccc31)c1cc(Br)c(O)c(Br)c1Oc1c2cc(Br)c(O)c1Br | 9.92 µM (active) and 11.3 µM (active) and 23.9 µM (active)
CC(=O)CCC(=O)O | inactive
CN1CCC[C@H]1c1cccnc1 | inactive
Cn1c(=O)c2c(ncn2C)n(C)c1=O | inactive
CC(C)c1c(C(=O)Nc2ccccc2)c(-c2ccccc2)c(-c2ccc(F)cc2)n1CC[C@@H](O)C[C@@H](O)CC(=O)O | inactive
O=C(O)c1ccccc1 | inactive
CN1CCc2cccc3c2[C@H]1Cc1ccc(O)c(O)c1-3 | inactive
NC(=O)c1cccnc1 | inactive
CC1(C)S[C@@H]2[C@H](NC(=O)[C@H](N)c3ccccc3)C(=O)N2[C@H]1C(=O)O | inactive
COc1ccc(OC(F)(F)F)cc1CN[C@H]1CCCN[C@H]1c1ccccc1 | inactive
